# FAS TE block = blocks the thioesterase domain of human fatty acid synthase; 360,000 compounds, 0.67% hits; P49327; recombinant FAS-TE, OMFH fluorogenic substrate, fluorescence endpoint; inhibition, % at 15 µM;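 active means compounds whose normalised, plate-corrected inhibition of enzyme fluorescence in the single-dose primary screen is 50% or more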;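 further: 0% = DMSO with enzyme and 100% = substrate without enzyme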
# SUMO Mot1 rescue = inhibitors of SUMOylation pathway: yeast Mot1-301 growth rescue. growth rescue, % at 18.8 µM. 320,000 compounds, 1% hits. AID 2716. S. cerevisiae Mot1-301 growth rescue, ATP luminescence, 38.5C; percent above DMSO median, 100 means doubled;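 active means every valid replicate shows activation above 250% relative to neutral control wells; inactive means the rest, any valid replicate at or below 250%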;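 further: OY570 slx delta 5 strain wells were the positive control but not used for scaling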
# ATG4B inh = inhibitors of human ATG4B cysteine protease. 340,000 compounds, 0.51% hits. inhibition, % at 8.33 µM. Q9Y4P1. AID 504462. ATG4B cleavage of LC3-PLA2, NBD-HPC fluorescence, 1 h; in the data active means inhibition above about 40%
# NadD block = inhibitors of Staphylococcus aureus NadD | 360,000 compounds, 0.78% hits | AID 602399 | inhibition, % at 20 µM | purified NadD enzyme, colorimetric absorbance read-out; in the data active means inhibition above about 26%
# Calb FLC = affects C. albicans growth with fluconazole; C. albicans CaCi-2 (fluconazole-resistant clinical isolate) + fluconazole, Alamar Blue growth, 48 h; growth inhibition, % (no concentration beside the values); 300,000 compounds, 0.57% hits; AID 1979;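 active means growth inhibition above about 58% in most replicates, limit read from the data, passing the limit was not always enough; inconclusive means exactly half the replicates above a set limit; inactive means most replicates below a set limit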;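 further: all wells also contain fluconazole at 8 µg/ml as a sub-toxic cotreatment; 0% = median of DMSO wells and 100% = median of geldanamycin control wells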
# Mot1 SUMO dose = yeast SUMO pathway inhibition in dose response | S. cerevisiae Mot1-301 galactose growth, ATP luminescence, 24 h; -100 = growth of slx-deleted rescue strain | growth activity, percent, % at 42 µM | shares compounds with SUMO Mot1 rescue | 2,300 tested, under 10 active;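 active means Signal drops as the depositor expects, and the fitted half-maximal dose is no more than ten times the top valid tested dose; inconclusive means Poor fit, or a flat curve whose signal drops by 30% to 70%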;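 further: more negative values mean stronger growth rescue toward the control strain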
# * = called active by the depositor; ? = inconclusive; nt = no result shown; + = active, no number; ! = not confirmed by another sample; [ ] = remark or other dose. This is a sample that favours compounds with a hit; in the whole collection about 3.1% have one here.
SMILES,FAS TE block,SUMO Mot1 rescue,ATG4B inh,NadD block,Calb FLC,Mot1 SUMO dose
CC(NC(=O)CCc1nnc(-c2ccc(-c3ccccc3)cc2)o1)c1nc2ccccc2[nH]1 (configuration not stated),2.7,451.7*,21.8,9.4,15.4,-0.4
Cc1cc(C(=O)NC(Cc2c[nH]c3ccccc23)C(=O)O)c(C)o1 (configuration not stated),-3.6,-13.1,-4.8,4.5,3.5,nt
Cc1ccc(CNC(=O)CCn2cc(-c3ccc(C)cc3)nc2CCN)cc1,-10.6,+,-13.4,-3.0,nt,0.1
COc1cc(/C=C2\SC(=Nc3ccccc3)NC2=O)cc(Cl)c1O,-29.9,112.2,-6.9,13.7,69.4,nt
O=C(NCCc1c[nH]c2ccccc12)c1cc(S(=O)(=O)N2CCCCC2)ccc1N1CCOCC1,1.5,449.5*,-16.4,4.9,0.5,-0.3
CCCCCCc1cc2cc(S(=O)(=O)c3ccc(C)cc3)c(=O)oc2cc1O,-4.1,12.3,-0.8,10.6,4.2,nt
COc1cccc(C(=O)NN2CC(O)=C(c3nc(C)cs3)C2=N)c1,-3.4,-0.5,11.0,-2.9,-0.2,nt
Cc1cnc(C(=O)OC(C(=O)c2c[nH]c3ccccc23)c2ccccc2)cn1 (configuration not stated),-0.3,532.9*,-4.2,0.2,nt,-0.4
N/C(=N\OC(=O)CCC1CCCC1)c1ccc([N+](=O)[O-])cc1,17.2,597.2*,-7.7,-6.2,-19.8,-0.8
COC(=O)CSc1nnc2n(-c3ccc(OC)cc3)c(=O)c3c4c(sc3n12)CCCCC4,6.3,-9.6,-13.0,16.2,10.7,nt
Cc1noc(C)c1S(=O)(=O)Nc1ccc2c(c1)C(=O)N([C@H](C)CO)C[C@H](C)[C@@H](CN(C)C(=O)CCCN(C)C)OCCCC[C@@H](C)O2,-1.9,nt,nt,-10.5,nt,nt
Cc1ccc2c(c1)C(=O)N1[C@H]3c4ccccc4OC[C@@H]3[C@H](c3ccccc3)[C@]1(C)C(=O)N2,71.2*,+,-6.2,-0.1,nt,-0.3
CN(C)/C=C/C(=O)c1ccncc1,-2.2,876.5*,2.8,-4.9,-5.7,0.0
COc1cc2c(cc1N)-c1ccc(N)cc1C2=O,-6.3,nt,nt,-4.9,nt,nt
COc1cc(/C=N/NC(=O)Cc2csc(C)n2)ccc1OCC(C)C,1.3,nt,-0.9,-5.8,27.7,nt
CC(C)c1ccc(N(CC(=O)NC2CCCC2)C(=O)CCC(=O)Nc2nccs2)cc1,6.6,10.3,-14.2,-1.1,-6.2,nt
Cc1ccc(C(=O)OCC(=O)NCc2ccco2)cc1C,-7.5,11.2,1.4,-4.6,nt,nt
CCCCn1c(N)c(N(CC(C)C)C(=O)c2cc(-c3ccc(F)cc3)nc3ccccc23)c(=O)[nH]c1=O,0.0,490.8*,-7.7,-1.0,13.6,-0.1
O=C(c1ccc(OC2CCN(CCc3ccccc3)CC2)cc1)N1CCCC1,-3.4,608.3*,1.0,-2.0,-2.5,-0.4
N#Cc1c(NC(=O)CSc2ncccn2)oc(-c2ccccc2)c1-c1ccccc1,13.8,155.9,7.8,11.8,6.8,nt
Cc1cc(C)nc(OC(C(=O)O)C(OCCc2ccccc2)(c2ccc(F)cc2)c2ccc(F)cc2)n1 (configuration not stated),4.5,18.3,-3.8,26.5,27.6,nt
CC(COc1ccc(/C=C/c2ccccc2)cc1)[N+](C)(C)C (configuration not stated),-6.6,nt,0.8,4.2,nt,nt
CC1(C)C2CC[C@]3(C)C(CC=C4[C@@H]5C[C@@](C)(CO)[C@@H](O)C[C@]56C[C@@H](OC6=O)[C@]43C)[C@@]2(C)CC[C@@H]1O (some centres not stated),-0.1,368.9*,-13.7,8.6,-4.3,0.2
COc1ccc(/C=C2\CCn3c2nc2cc(C(=O)O)ccc2c3=O)cc1,-4.5,78.8,1.5,-1.0,11.0,nt
COC(=O)[C@@H](NC(=O)NCCC1=CCCCC1)C(C)C,-3.5,82.5,6.1,-2.1,-3.7,nt
SMILES,FAS TE block,SUMO Mot1 rescue,ATG4B inh,NadD block,Calb FLC,Mot1 SUMO dose
CCn1nccc1C(=O)Nc1ccccc1OC,-5.4,747.0*,3.0,1.4,-13.0,-0.1
COc1ccc(OC)c(C2=Nn3c(nnc3-c3ccco3)SC2)c1,-1.8,5.0,-3.6,0.8,1.4,nt
CCN(CC(=O)NCc1ccc(Cl)cc1)C(=O)/C=C/c1ccc(C#N)cc1,21.9,821.2*,-12.8,-3.1,-4.0,0.8
CCc1cccc(CC)c1NC(=O)c1cccc(S(=O)(=O)N2CCN(C)CC2)c1,-1.9,18.2,4.5,-7.7,-11.7,nt
CC1(c2ccc3c(c2)OCCO3)NC(=O)N(CC(=O)Nc2ccccc2)C1=O (configuration not stated),-3.6,-7.7,-1.6,2.6,nt,nt
CN1C(C(=O)Nc2ccccn2)=C(O)c2sccc2S1(=O)=O,-5.8,981.8*!,-2.8,2.3,-11.3,0.1
CCOC(=O)c1oc2cc(OC(C)=O)ccc2c(=O)c1-c1ccc(OC)c(OC)c1,1.3,510.1*,-11.3,-6.4,-3.6,0.0
CC(C)C1OC2(C)OC(=N)C1(C#N)C(C#N)(C#N)C2c1ccccc1 (configuration not stated),-5.3,414.1*,11.6,4.0,-4.3,0.9
O=C(Oc1ccc2c(c1)OCO2)c1cccs1,0.9,478.2*,4.2,5.5,8.4,1.3
COC(=O)[C@@]12CCCCN1[C@H](c1ccc(-c3ccc(C(C)=O)cc3)cc1)[C@@H]1C(=O)N(C)C(=O)[C@@H]12,27.9,736.5*,-8.4,0.1,1.5,0.6
CCn1c(SCC(N)=O)nnc1-c1cc2c(C)nn(-c3ccccc3)c2s1,-4.9,+,2.7,3.5,3.2,0.0
CCOc1ccc(Cl)cc1S(=O)(=O)N1CCC(C(=O)NCc2ccncc2)CC1,-3.3,6.6,-16.7,-7.1,7.7,nt
O=C(Nc1ccccc1N1CCCCC1)c1ccc(-c2cccc(Cl)c2)o1,11.5,17.8,-6.7,1.7,-8.3,nt
COCCCNCC(O)COc1cccc2[nH]c(C)cc12 (configuration not stated),-4.3,773.0*,-13.3,5.1,-4.1,0.3
Clc1nssc1=Nc1ccccc1,-5.2,nt,-2.6,18.4,nt,nt
Cn1c(-c2sc3cc(C(F)(F)F)cnc3c2-c2cccs2)n[nH]c1=S,0.0,+,-9.3,10.0,6.5,-0.2
C[C@@H]1CN([C@H](C)CO)C(=O)CCCn2nncc2CO[C@H]1CN(C)CC1CC1,-8.3,nt,nt,0.5,nt,nt
COc1ccccc1CNCc1ccc(C)cc1,-6.1,-18.3,3.5,-3.4,-7.1,nt
COc1ccc(NC(=O)N(C)C[C@H]2Oc3ccc(NC(=O)Cn4cnnn4)cc3C(=O)N([C@H](C)CO)C[C@@H]2C)cc1,-9.2,3.5,-13.5,-6.6,nt,nt
Cc1ccc(N2C(=O)C3CCCN3C2=S)c(C)c1 (configuration not stated),-6.6,11.6,5.5,-0.5,nt,nt
CCCCc1ccc(S(=O)(=O)NNC(=S)NCc2ccco2)cc1,-3.6,544.6*,-14.2,-1.1,-2.0,0.5
Cc1cccc(CS(=O)(=O)Cc2ccc(C(=O)NCC3CCCO3)o2)c1 (configuration not stated),-12.1,666.8*,-6.0,3.3,7.9,0.5
